# Source: PubChem
# This excerpt belongs to a sample that is enriched for hits.
# Methyltransferases: Primary Screen for Target Class Profiling of Small Molecule Inhibitors of Methyltransferases; purified enzyme, MTase-Glo SAH luminescence; active compounds read low; calls only at 40 µM; 25,000 tested, 3.9% active; AID 1745853, 2022; call rule not given here
#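 Each enzyme was reacted with SAM and its substrate, with compounds tested once at 40 uM; SAH formed was read by MTase-Glo luminescence.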
# Numbers without * were called inactive; i = inactive; + = active, no number; ! = not confirmed by another sample. % is set by controls: 0 for no effect and ±100 for the full control effect.
SMILES,Methyltransferases
O=C1CSc2ccccc2N1Cc1cccc(C(F)(F)F)c1,+
Cc1cccc(-c2n[nH]n3c2nc(=O)c2ccc(C(=O)NCc4ccccc4Cl)cc23)c1,i
Cc1cc(C)c(S(=O)(=O)NCCc2n[nH]c(Cc3ccc(F)cc3)n2)cc1C,i
Cc1cccc(NC(=O)N2CCn3cccc3C2Cc2ccccc2)c1 (stereo unspecified),i
CC1(C(=O)NC2CCCCC2)Cn2c(cc3occc32)C(=O)N1Cc1ccccc1 (stereo unspecified),i
Oc1ccc(/C=C/c2ccc(/C=C/c3ccc(O)cc3)c(Br)c2)cc1,i
CC(C)NC(=O)c1ccc2c(=O)n(C(C)C)c3nn(CC(=O)Nc4ccccc4Cl)c(=O)n3c2c1,i
COc1cccc(C(=O)N2CCN(C(=O)COc3cccc(C)c3)CC2)c1OC,i
CC(C)Cn1c(=O)c2ccc(C(=O)NC3CCCC3)cc2n2c(SCC(=O)NC3CCCC3)nnc12,i
Cc1cccc(NS(=O)(=O)c2ccc3[nH]c4c(c3c2)CCCC4)c1C,i
COc1cc2c(NC3CCN(C(C)C)CC3)nc(C3CCCCC3)nc2cc1OCCCN1CCCC1,+!
COC(=O)C1(C)CCC2(C(=O)O)CCC3(C)C(=CCC4C5(C)CC(O)C(OC6OCC(O)C(O)C6O)C(C)(CO)C5CCC43C)C2C1 (stereo unspecified),i
CCCC1c2ccc(C)n2CCN1C(=O)Nc1ccc(C)cc1C (stereo unspecified),i
CC(C)(C)Cn1c(N)nc2ccc(-c3[nH]c(C(C)(C)C)nc3-c3ccc(F)cc3)nc21,+
CCOc1ccc(C2c3cccn3-c3sc4c(c3CN2C(=O)Nc2ccc(C)cc2)CCCC4)cc1 (stereo unspecified),i
C=C1C(=O)OC2CC(COC(=O)C(C)C)=C(C(C)CCCOC(C)=O)[C@@H](OC(C)=O)C12 (stereo partly specified),i
CC1(C)CC[C@]2(C(=O)O[C@@H]3O[C@H](CO)[C@@H](O)[C@H](O)[C@H]3O)CC[C@]3(C)C(=CCC4[C@@]5(C)C[C@@H](O)[C@H](O)[C@@](C)(CO)C5CC[C@]43C)C2C1 (stereo partly specified),+
Cc1ccccc1N1C(=O)c2cc3occc3n2CC1(C)C(=O)NC1CCCC(C)C1C (stereo unspecified),i
COc1cccc(Cn2nc3n(C)c(=O)c4ccc(C(=O)NCC(C)C)cc4n3c2=O)c1,i
COc1ccc(OC)c2c1cc1n2CC(C)(C(=O)NC2CCCCC2)N(CCc2ccccc2)C1=O (stereo unspecified),i
COc1ccccc1OCCN1CC(COc2cccc3[nH]c4ccccc4c23)OCC1=O (stereo unspecified),i
O=C(CCc1nnc2n(Cc3ccccc3)c(=O)c3ccccc3n12)N1CCN(C2CCCCC2)CC1,i
CC(C)OCCCNC(=O)c1cc2n(n1)CC(C)(C(=O)NC1CCCC1)N(C)C2=O (stereo unspecified),i
CCCn1c(=O)c2ccc(C(=O)NC(C)CC)cc2n2c(=O)n(C)nc12 (stereo unspecified),i
O=C(Cn1ccc2cc(S(=O)(=O)N3CCCCC3)ccc21)N1CCN(c2ccccn2)CC1,i
SMILES,Methyltransferases
CCNc1nc(Nc2cc(F)c(C(=O)N3CCOCC3)cc2OC)ncc1C(F)(F)F,+
COc1ccccc1CNC(=O)CCc1nnc2n(Cc3ccc(F)cc3)c(=O)c3ccccc3n12,i
CCCn1c(=O)c2ccc(Cl)cc2n2c(=O)n(Cc3ccccc3C)nc12,i
C[C@@H]1O[C@@H](O[C@@H]2[C@@H](O)[C@H](O[C@H]3[C@H](O[C@H]4CC[C@@]5(C)C(CC[C@]6(C)C5CC=C5[C@@H]7CC(C)(C)CC[C@]7(C(=O)O[C@@H]7O[C@H](CO)[C@@H](O)[C@H](O)[C@H]7O)CC[C@]56C)C4(C)C)O[C@H](C(=O)O)[C@@H](O)[C@@H]3O)OC[C@H]2O)[C@H](O)[C@H](O)[C@H]1O (stereo partly specified),i
C[C@@H]1C[C@H](C)CN(CCC(=O)Nc2ccc(Br)cc2)C1,i
O=c1[nH]c(=S)[nH]c(-c2ccccc2)c1Cc1c(O)ccc2ccccc12,+
CCCn1c(=O)c2ccccc2n2c(SCc3ccccc3Cl)nnc12,i
CC1(C)CC[C@]2(C(=O)OC3OC(CO)C(O)C(O)C3O)CC[C@]3(C)C(=CCC4[C@@]5(C)C[C@@H](O)[C@H](OC6OC(C(=O)O)C(O)C(O)C6O)C(C)(C)C5CC[C@]43C)[C@@H]2C1 (stereo partly specified),i
O=C1CN(Cc2c(F)cccc2Cl)S(=O)(=O)c2ccccc2N1Cc1ccc(F)cc1,i
CCCN1C(=O)c2c(C(=O)NCCc3ccc(C)cc3)ncn2CC1(C)C(=O)NCCC(C)C (stereo unspecified),i
CC(NC(=O)Cn1ccc2cc(S(=O)(=O)N3CCCC3)ccc21)c1ccccc1 (stereo unspecified),i
Cc1cc(O[C@@H]2O[C@H](COC(=O)CC(=O)O)[C@@H](O)[C@H](O)[C@H]2O)c(C(C)C)cc1O,i
CCn1nnc2c(N3CCOCC3)nc(-c3ccc(NC(=O)Nc4ccc(C(=O)N5CCN(C)CC5)cc4)cc3)nc21,+
COC(=O)c1ccc2c(=O)[nH]c3c(C(=O)NCc4ccc5c(c4)OCO5)sc(=S)n3c2c1,i
CCOc1ccc(CN2C(=O)c3cc4ccc(OC)cc4n3CC2(C)C(=O)NC2CCCCC2)cc1 (stereo unspecified),i
OCCCNc1cc(-c2ccnc(Nc3cccc(Cl)c3)n2)ccn1,+
CC(C)N(C[C@H]1O[C@@H](n2cnc3c(N)ncnc32)[C@H](O)[C@@H]1O)C1CC(CCc2nc3ccc(C(C)(C)C)cc3[nH]2)C1 (stereo partly specified),+
COc1ccc(OC)c2c1cc1n2CC(C)(C(=O)NC2CCCCC2)N(Cc2ccccn2)C1=O (stereo unspecified),+
Cn1cc(-c2ccc3ncc(Cc4ccc5ncccc5c4)n3n2)cn1,i
CC(CCc1ccccc1)NCC(O)c1ccc(O)c(C(N)=O)c1 (stereo unspecified),i
CCOc1cc2oc(=O)cc(-c3ccccc3)c2cc1Cl,i
CC(=O)NC(Cc1ccccc1)C(=O)O (stereo unspecified),i
CC(C)CCNC(=O)C1(C)Cn2nc(C(=O)NCCc3ccc(Cl)cc3)cc2C(=O)N1C (stereo unspecified),i
c1ccc2c(CCNc3ccc(Nc4ccncc4)cc3)c[nH]c2c1,+
CC1(C(=O)NC2CCCCCC2)Cn2nc(-c3cccs3)cc2C(=O)N1Cc1ccccc1 (stereo unspecified),i
SMILES,Methyltransferases
O=C(C1COc2cc(S(=O)(=O)NCCN3CCOCC3)ccc2O1)N1CCOCC1 (stereo unspecified),i
COC(=O)c1ncn2c1C(=O)N(c1ccc(C)c(C)c1)C(C)(C(=O)NCc1ccccc1)C2 (stereo unspecified),i
CN1C(=O)c2cc(C(=O)NCc3cccc(Cl)c3)nn2CC1(C)C(=O)NC1CCCCC1 (stereo unspecified),i
C=CC(=O)Nc1cccc(Oc2nc(Nc3ccc(N4CCN(C)CC4)cc3OC)ncc2Cl)c1,i
CC1(C(=O)NC2CCCCC2)Cn2c(cc3ccccc32)C(=O)N1CCN1CCOCC1 (stereo unspecified),i
CC(C(=O)NCc1cccc(F)c1)n1ccc2cc(S(=O)(=O)N3CCCCC3)ccc21 (stereo unspecified),i
Cc1cc(F)ccc1NS(=O)(=O)c1cc2c(cc1Cl)n(C)c(=O)n2C,i
O=C1NC(=O)c2c1c(-c1ccccc1)cc1[nH]c3ccc(O)cc3c21,+
COc1cc2ncnc(Nc3cccc(O)c3)c2cc1OC,i
COCCOc1cc2ncnc(Cl)c2cc1OCCOC,i
